Experimental data reported in PubChem BioAssay.
Active and inactive are the calls of the source.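 The calls were made as follows, unless noted: active = inhibition above 20% together with a positive visual image hit; inconclusive = visual image hit but inhibition not above 20%; inactive = no visual image hit.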

Tests used:
[1] = inhibitors of TNFa-induced NFkB p65 translocation, primary screen, imaging, HUVEC, MLSMR starter and 10KST1 sets (AID 438); details: HUVEC TNFa-induced p65 nuclear translocation; cell count: measured here: nuclei count (cytotoxicity indicator), at 2.08 µM; inhibition: at 2 µM, stronger effect = higher value, 0% TNFa-plus-vehicle, 100% no-TNFa wells;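 also: compound added about 3h40 before a 20 min TNFalpha stimulation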;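 as to inhibition: signal is the nuclear over cytoplasmic p65 intensity ratio per well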
[2] = reduction of polyQ htt aggregates in cells – imaging, exon1htt(103Q)mCFP cells, high-content imaging, primary screen (AID 483;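 active = visual image review flags a hit and inhibition of aggregation exceeds 20%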;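 also: compound exposure lasted 3 days before fixation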;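 as to nuclei count: percent of the per-plate median nuclei count of sample wells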); details: exon1htt(103Q)mCFP cell line, aggregate imaging, at 2 µM; inhibition of aggregation: stronger effect = higher value; nuclei count: measured here: cell count, toxicity
[3] = endothelial E-selectin expression blockers – imaging, HUVEC, immunofluorescence, MLSMR starter and 10KST1 sets, primary screen (AID 487;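 active = visually confirmed hit in the image check and inhibition above 20%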;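 as to inhibition: signal is fraction of cell area covered by stained E-selectin grains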;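 as to nuclei count: 100% = median nuclei count of all wells on the same plate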); details: HUVEC TNFalpha-induced E-selectin immunofluorescence imaging, at 2 µM; inhibition: stronger effect = higher value; nuclei count: measured here: cell number, toxicity
[4] = biological target: Voltage-gated potassium channel subunit beta-2 (Rattus norvegicus) (UniProt P62483); experiment: inhibitors of rat Kvbeta2 reductase activity – biochemical, NADPH fluorescence, primary screen (AID 622;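 active = fluorescence slope higher than the sample average by over 3 SD, cut at about -0.22 in these data, passing the limit was not always enough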;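 also: slope of raw intensity against log time taken from 70 to 1610 s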); details: recombinant KvBeta, 4-cyanobenzaldehyde reduction, at 10 µM, stronger effect = higher value
Voltage-gated potassium channel subunit beta-2 (Rattus norvegicus), sequence (P62483 whole entry, looked up): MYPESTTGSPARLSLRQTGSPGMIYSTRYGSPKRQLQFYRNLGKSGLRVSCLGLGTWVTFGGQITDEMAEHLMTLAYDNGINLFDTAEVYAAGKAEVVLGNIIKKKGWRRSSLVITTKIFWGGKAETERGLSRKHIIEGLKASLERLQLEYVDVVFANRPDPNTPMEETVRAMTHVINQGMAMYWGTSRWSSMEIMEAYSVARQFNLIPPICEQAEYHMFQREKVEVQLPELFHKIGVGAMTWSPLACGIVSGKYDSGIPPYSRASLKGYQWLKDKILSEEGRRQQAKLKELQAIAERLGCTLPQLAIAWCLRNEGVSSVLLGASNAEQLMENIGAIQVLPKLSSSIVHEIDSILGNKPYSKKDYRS

[5] = biological target: Voltage-gated potassium channel subunit beta-2 (Rattus norvegicus) (UniProt P62483); experiment: enhancers of rat Kvbeta2 NADPH turnover – biochemical, NADPH fluorescence, primary screen (AID 623;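 active = NADPH fluorescence slope more negative than the mean of all samples by about 3 SD, 99.7% confidence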;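 also: fluorescence intensity change per second fitted from 20 to 320 s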); details: Recombinant KvBeta, NADPH fluorescence decrease slope, 10 min; at 10 µM; stronger effect = lower value
[6] = biological target: Alpha-2C adrenergic receptor (Homo sapiens) (UniProt P18825); experiment: compounds altering alpha2C-coupled GIRK flux – cell-based, HEK293 alpha2C/GIRK1/2, thallium flux, primary screen (AID 624;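 active = fluorescence slope after compound addition differing from the mean of all screened samples at 99.7% confidence, in either direction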;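 also: slope of fluorescence ratio to pre-addition baseline per second over 15 to 24 s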); details: thallium flux BTC fluorescence, at 10 µM, actives lie on both sides
Alpha-2C adrenergic receptor (Homo sapiens), sequence (P18825 whole entry, looked up): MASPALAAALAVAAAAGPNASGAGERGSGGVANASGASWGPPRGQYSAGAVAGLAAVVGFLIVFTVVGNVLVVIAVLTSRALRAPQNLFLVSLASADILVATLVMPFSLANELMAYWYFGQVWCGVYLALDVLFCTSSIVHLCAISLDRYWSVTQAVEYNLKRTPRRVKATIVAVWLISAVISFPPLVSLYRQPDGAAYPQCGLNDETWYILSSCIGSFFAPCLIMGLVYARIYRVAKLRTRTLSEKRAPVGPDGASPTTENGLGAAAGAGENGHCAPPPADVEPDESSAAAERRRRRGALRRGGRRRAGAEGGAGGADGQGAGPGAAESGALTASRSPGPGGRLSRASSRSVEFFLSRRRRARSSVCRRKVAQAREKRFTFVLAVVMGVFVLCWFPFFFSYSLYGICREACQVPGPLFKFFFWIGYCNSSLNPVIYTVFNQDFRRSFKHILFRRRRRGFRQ

[7] = blockers of RIG-like receptor reporter activation – cell-based, Sendai virus stimulus, luciferase, 10K MLSCN set, TLR/RLR signaling modifier project, primary screen (AID 602276;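 active = inhibition at or above 50% at 10 µM; inactive = inhibition below 50%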;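 also: firefly luciferase from ISG56 promoter only with Renilla not read in this screen; 0% = Sendai virus plus DMSO and 100% = medium plus DMSO without virus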); details: HEK293 RL24 IRF3 luciferase reporter, at 10 µM, stronger effect = higher value
[8] = TLR3 IRF3 reporter activation blockers – cell-based, poly I:C stimulus, luciferase, 10K MLSCN set, primary screen (AID 602277;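 active = inhibition of the reporter signal at or above 50%; inactive = inhibition below 50%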); details: HEK293-TLR3 RL24 IRF3 luciferase reporter, at 10 µM, stronger effect = higher value

Cc1ccc(-c2nc(=S)c3c(n2Cc2ccco2)CCCC3)cc1
cell count [1]: 320
inhibition [1]: 1% (inactive)
inhibition of aggregation [2]: -7.2% (inactive)
nuclei count [2]: 77.9%
inhibition [3]: -22.3% (inactive)
nuclei count [3]: 85.5%
fluorescence slope [4]: -0.485 (inactive)
NADPH fluorescence slope [5]: -0.00017 (inactive)
slope [6]: 0.00678 (inactive)
inhibition [7]: 16% (inactive)
inhibition [8]: 27.9% (inactive)

O=C(NC1CCCCC1)N(Cc1ccccc1)Cc1ccco1
cell count [1]: 482
inhibition [1]: 6.5% (inactive)
inhibition of aggregation [2]: 0.2% (inactive)
nuclei count [2]: 90.9%
inhibition [3]: -214% (inactive)
nuclei count [3]: 128%
fluorescence slope [4]: -0.4 (inactive)
NADPH fluorescence slope [5]: 6.8e-05 (inactive)
slope [6]: 0.00512 (inactive)
inhibition [7]: -9.22% (inactive)
inhibition [8]: 11.3% (inactive)

CC1=C(C(=O)OC2CCCCCC2)C(c2ccc(C)o2)C2=C(CCCC2=O)N1 (centres undefined)
cell count [1]: 420
inhibition [1]: 3.9% (inactive)
inhibition of aggregation [2]: -10% (inactive)
nuclei count [2]: 102%
inhibition [3]: -22.9% (inactive)
nuclei count [3]: 108%
fluorescence slope [4]: -0.572 (inactive)
NADPH fluorescence slope [5]: -2e-05 (inactive)
slope [6]: 0.00508 (inactive)
inhibition [7]: -8.61% (inactive)
inhibition [8]: -19.9% (inactive)

CCc1nnc(NC(=O)COC(=O)CN2C(=O)c3ccccc3C2=O)s1
cell count [1]: 375
inhibition [1]: 4.7% (inactive)
inhibition of aggregation [2]: 7.1% (inactive)
nuclei count [2]: 91.2%
inhibition [3]: 4.5% (inactive)
nuclei count [3]: 84.7%
fluorescence slope [4]: -0.53 (inactive)
NADPH fluorescence slope [5]: -4.4e-05 (inactive)
slope [6]: 0.00636 (inactive)
inhibition [7]: -1.09% (inactive)
inhibition [8]: 12.5% (inactive)

Cn1c(=O)n(CC(=O)OCc2ccccc2)c(=O)c2c1nc1n2CCCN1C1CCCCC1
cell count [1]: 376
inhibition [1]: 3.2% (inactive)
inhibition of aggregation [2]: 0.2% (inactive)
nuclei count [2]: 82.9%
inhibition [3]: 25.3% (inactive)
nuclei count [3]: 92%
fluorescence slope [4]: -0.479 (inactive)
NADPH fluorescence slope [5]: -1.8e-05 (inactive)
slope [6]: 0.00618 (inactive)
inhibition [7]: -2.49% (inactive)
inhibition [8]: 17.2% (inactive)

COc1ccc(Cn2c(-c3ccco3)nc3oc4ccccc4c(=O)c3c2=O)cc1
cell count [1]: 492
inhibition [1]: -7.6% (inactive)
inhibition of aggregation [2]: -68.5% (inactive)
nuclei count [2]: 90.1%
inhibition [3]: -22% (inactive)
nuclei count [3]: 115%
fluorescence slope [4]: -0.491 (inactive)
NADPH fluorescence slope [5]: -2.1e-05 (inactive)
slope [6]: 0.00596 (inactive)
inhibition [7]: -1.06% (inactive)
inhibition [8]: -24.4% (inactive)

COc1cc(OC)c2c(c1)OC(c1ccc(OC)c(OC)c1)C(O)C2=O (centres undefined)
cell count [1]: 524
inhibition [1]: 2.6% (inactive)
inhibition of aggregation [2]: -8.9% (inactive)
nuclei count [2]: 104%
inhibition [3]: -60% (inactive)
nuclei count [3]: 115%
fluorescence slope [4]: -0.5 (inactive)
NADPH fluorescence slope [5]: -2.5e-05 (inactive)
slope [6]: 0.00643 (inactive)
inhibition [7]: 10.3% (inactive)
inhibition [8]: 3.76% (inactive)

Cn1c(C(=O)N2CCCC(C(=O)NCCCc3ccccc3)C2)cc2sccc21 (centres undefined)
cell count [1]: 550
inhibition [1]: -16.1% (inactive)
inhibition of aggregation [2]: 6.7% (inactive)
nuclei count [2]: 139%
inhibition [3]: -32.8% (inactive)
nuclei count [3]: 103%
fluorescence slope [4]: -0.256 (inactive)
NADPH fluorescence slope [5]: 6.7e-06 (inactive)
slope [6]: 0.00472 (inactive)
inhibition [7]: 0.49% (inactive)
inhibition [8]: -2.49% (inactive)

N#Cc1nc(-c2ccccc2Cl)oc1N1CCOCC1
cell count [1]: 332
inhibition [1]: 5% (inactive)
inhibition of aggregation [2]: 10.4% (inactive)
nuclei count [2]: 96.7%
inhibition [3]: -53.5% (inactive)
nuclei count [3]: 116%
fluorescence slope [4]: -0.356 (inactive)
NADPH fluorescence slope [5]: 3.4e-06 (inactive)
slope [6]: 0.00468 (inactive)
inhibition [7]: 5.17% (inactive)
inhibition [8]: -5.75% (inactive)

CC1CCN(S(=O)(=O)c2cccc(C(=O)Nc3ccccn3)c2)CC1
cell count [1]: 338
inhibition [1]: -4.3% (inactive)
inhibition of aggregation [2]: 26.3% (inactive)
nuclei count [2]: 78%
inhibition [3]: 4.5% (inactive)
nuclei count [3]: 90.4%
fluorescence slope [4]: -0.338 (inactive)
NADPH fluorescence slope [5]: -4.1e-05 (inactive)
slope [6]: 0.00478 (inactive)
inhibition [7]: 18.4% (inactive)
inhibition [8]: 23.9% (inactive)

O=C(NC1CCCc2ccccc21)c1ccc(CNc2c(N3CCOCC3)c(=O)c2=O)cc1 (centres undefined)
cell count [1]: 644
inhibition [1]: -3.4% (inactive)
inhibition of aggregation [2]: 36.3% (active)
nuclei count [2]: 51.3%
inhibition [3]: -52.7% (inactive)
nuclei count [3]: 108%
fluorescence slope [4]: -0.55 (inactive)
NADPH fluorescence slope [5]: -2.5e-06 (inactive)
slope [6]: 0.00556 (inactive)
inhibition [7]: 12.8% (inactive)
inhibition [8]: 27% (inactive)

COc1ccc(S(=O)(=O)Nc2ccc3c(c2)OCO3)cc1Cl
cell count [1]: 625
inhibition [1]: 7% (inactive)
inhibition of aggregation [2]: -18.4% (inactive)
nuclei count [2]: 101%
inhibition [3]: -9.8% (inactive)
nuclei count [3]: 101%
fluorescence slope [4]: -0.392 (inactive)
NADPH fluorescence slope [5]: -6.9e-05 (inactive)
slope [6]: 0.00299 (inactive)
inhibition [7]: 10.6% (inactive)
inhibition [8]: 12.9% (inactive)

CCN1C(=O)CC(N2CCC(Nc3ccc(F)cc3)CC2)C1=O (centres undefined)
cell count [1]: 559
inhibition [1]: -9.7% (inactive)
inhibition of aggregation [2]: 6.4% (inactive)
nuclei count [2]: 57.1%
inhibition [3]: -72% (inactive)
nuclei count [3]: 94.1%
fluorescence slope [4]: -0.541 (inactive)
NADPH fluorescence slope [5]: 6.8e-06 (inactive)
slope [6]: 0.00599 (inactive)
inhibition [7]: -4.21% (inactive)
inhibition [8]: -6.01% (inactive)

Cc1nc2sc(C(c3ccco3)N3CCN(c4ccccc4F)CC3)c(O)n2n1 (centres undefined)
cell count [1]: 226
inhibition [1]: -5.9% (inactive)
inhibition of aggregation [2]: 3.8% (inactive)
nuclei count [2]: 104%
inhibition [3]: -0.8% (inactive)
nuclei count [3]: 114%
fluorescence slope [4]: -0.436 (inactive)
NADPH fluorescence slope [5]: -6.1e-06 (inactive)
slope [6]: 0.00573 (inactive)
inhibition [7]: 7.27% (inactive)
inhibition [8]: 10.5% (inactive)
